Consider 30 compounds from PubChem BioAssay (Tox21).

Values without a mark were called inactive. Results filed as inconclusive are left out. Active and inactive are the calls of the source. Calls come from the whole dose curve.

In assay [1] the target is Acetylcholinesterase (Homo sapiens) (UniProt P22303). Kind of assay: Acetylcholinesterase (AChE) small molecule antagonists: colormetric cell-based qHTS assay (AID 1347395). Note: nearly all actives have a fitted effect of over 30% in size. Note: potency is the fitted concentration of half-maximal effect. The method in brief: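 In this cell-based qHTS, attached SH-SY5Y cells were treated with test chemicals for 30 min, after which acetylthiocholine hydrolysis was followed by DTNB colour development over 90 min at 37 C.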
Sequence of Acetylcholinesterase (Homo sapiens) (P22303 whole entry, looked up): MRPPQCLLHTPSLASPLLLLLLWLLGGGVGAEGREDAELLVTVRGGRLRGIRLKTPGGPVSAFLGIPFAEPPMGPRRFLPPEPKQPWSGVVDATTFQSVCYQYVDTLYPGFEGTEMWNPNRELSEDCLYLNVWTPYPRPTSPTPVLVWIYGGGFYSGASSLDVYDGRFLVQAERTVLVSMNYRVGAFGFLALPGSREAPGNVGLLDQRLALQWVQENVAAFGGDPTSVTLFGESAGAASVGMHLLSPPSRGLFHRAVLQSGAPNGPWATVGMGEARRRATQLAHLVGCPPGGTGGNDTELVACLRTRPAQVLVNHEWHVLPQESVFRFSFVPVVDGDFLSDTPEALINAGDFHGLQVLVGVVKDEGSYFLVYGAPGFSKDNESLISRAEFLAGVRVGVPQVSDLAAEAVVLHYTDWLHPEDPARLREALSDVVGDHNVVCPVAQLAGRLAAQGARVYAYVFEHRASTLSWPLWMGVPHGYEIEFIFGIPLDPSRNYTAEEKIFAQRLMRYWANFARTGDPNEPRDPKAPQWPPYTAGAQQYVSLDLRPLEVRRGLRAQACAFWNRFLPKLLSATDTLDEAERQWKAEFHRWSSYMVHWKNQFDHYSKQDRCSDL

The target is the same in assay [2]. Nature of the assay: Acetylcholinesterase (AChE) small molecule antagonists: enzyme-based qHTS assay (AID 1347397). Note: nearly all actives have a fitted effect of over 55% in size. Note: potency is the fitted concentration of half-maximal effect. The note with it: Potency: AChE enzyme activity inhibition; outcome: AChE enzyme activity inhibition. In outline: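 Colorimetric DTNB readout of acetylthiocholine hydrolysis, 10 min at room temperature, after 30 min room-temperature exposure of 50 mU/mL recombinant human enzyme to compound; DMSO vehicle control.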
Background: In qHTS, concentration-response curves come from the screen itself.

Assay [3] shares this target. Nature of the assay: Acetylcholinesterase (AChE) small molecule antagonists: fluorescence cell-based qHTS assay (AID 1347398). Note: nearly all actives have a fitted effect of over 50% in size. Note: potency is the fitted concentration of half-maximal effect. To be noted: Potency: AChE activity; outcome: AChE activity. In outline:
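Cellular AChE activity read as thiocholine from acetylthiocholine hydrolysis, detected by Thiolite Green fluorescence at 490/520 nm after 40 min at room temperature. Compounds were pre-incubated 30 min at 37 C on adherent SH-SY5Y cells.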

Assay [4] has the same target. Kind of assay: Acetylcholinesterase (AChE) small molecule antagonists: enzyme-based qHTS assay with human liver microsomes (AID 1347399). Note: nearly all actives have a fitted effect of over 60% in size. The note with it: Potency: qHTS inhibition; outcome: qHTS inhibition. The method in brief: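 Recombinant human AChE (50 mU/mL in the enzyme mix) and human liver microsomes (0.25 mg/mL final) were preincubated with compound and NADPH (0.25 mg/mL final) for 30 min at 37 C. Acetylthiocholine/DTNB was then added; thiocholine was read colorimetrically after 10 min at room temperature.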
% is set by controls: 0 for no effect and ±100 for the full control effect.

In the case of `O=C(Nc1ccccc1)c1cc([N+](=O)[O-])ccc1Cl`, the Potency result in assay [1], in assay [2], in assay [3] and in assay [4] was “inactive” each time.
With `CC[C@H](C)C(=O)O[C@H]1C[C@H](O)C=C2C=C[C@H](C)[C@H](CC[C@@H](O)C[C@@H](O)CC(=O)O)[C@H]21`, the Potency entry in assay [1], in assay [2], in assay [3] and in assay [4] was “inactive” in each case.
With `O=C1CCCCC1`, the Potency entry in assay [1], in assay [2], in assay [3] and in assay [4] was “inactive” in each case.
Regarding `CC1=C(Br)C(=O)C(Br)=C/C1=C(/c1ccccc1S(=O)(=O)O)c1cc(Br)c(O)c(Br)c1C`, the Potency entry in assay [1], in assay [2], in assay [3] and in assay [4] was “inactive” in each case.
As to `C[C@@H](Oc1ccc(CNC(=O)c2cccnc2Oc2ccc3c(c2)OCO3)c(F)c1)C(=O)O`, the Potency result in assay [1], in assay [2], in assay [3] and in assay [4] was “inactive” throughout.
On to `C=C(C)C(=O)OCC(O)CO` (stereo not given), for which the Potency result in assay [1], in assay [2], in assay [3] and in assay [4] was “inactive” in each case.
In the case of `COC(=O)c1ccc2cc(C(=O)OC)ccc2c1`, in assay [1], the activity, negative = inhibition was 3.17% [at 23.6 µM]. Further, the figures for the activity change, negative = inhibition in assay [2], in assay [3] and in assay [4] were -0.273% [at 23.6 µM], -7.2% [at 23.8 µM] and -4.52% [at 23.6 µM], respectively.
As to `CCCCC(CC)COC(=O)CCCCCCCC(=O)OCC(CC)CCCC` (stereo not given), the Potency entry in assay [1], in assay [2], in assay [3] and in assay [4] was “inactive” each time.
As to `C=C(C)C(=O)OCCCCCCOC(=O)C(=C)C`, the Potency entry in assay [1], in assay [2], in assay [3] and in assay [4] was “inactive” each time.
In the case of `C=CCCC(=O)/C=C/C1C(C)=CCCC1(C)C` (stereo not given), the Potency result in assay [1], in assay [2], in assay [3] and in assay [4] was “inactive” throughout.
Take `CC(C)=CCC/C(C)=C/CC/C(C)=C/CO`: the Potency entry in assay [1], in assay [2], in assay [3] and in assay [4] was “inactive” in each case.
Consider `CC/C(=C(\c1ccc(O)cc1)c1ccc(OCCN(C)C)cc1)c1ccccc1`, for which the Potency in assay [1] was 44.9 µM (active); in assay [2], 79.9 µM (active); in assay [3] it was 40 µM (active). Also, the Potency entry in assay [4] is “inactive”.
For `OC1C(O)C(O)C(O)C(O)C1O` (stereo not given), the Potency result in assay [1], in assay [2], in assay [3] and in assay [4] was “inactive” in each case.
For the compound `CC1(C)[C@H]2CC[C@](C)(C2)[C@H]1O`, the Potency result in assay [1], in assay [2], in assay [3] and in assay [4] was “inactive” in each case.
Regarding `COC(OC)C(C)c1ccccc1` (stereo not given), the Potency result in assay [1], in assay [2], in assay [3] and in assay [4] was “inactive” throughout.
As to `CC(=O)OCc1ccccc1`, the Potency result in assay [1], in assay [2], in assay [3] and in assay [4] was “inactive” throughout.
In the case of `C=CC(=O)NCOCCCC`, the Potency result in assay [1], in assay [2], in assay [3] and in assay [4] was “inactive” each time.
With `O=C(OCC(O)CO)c1ccccc1Nc1ccnc2c(C(F)(F)F)cccc12` (stereo not given), the Potency entry in assay [1], in assay [2], in assay [3] and in assay [4] was “inactive” throughout.
For the compound `Cc1ccc(C(=O)O)o1`, the Potency entry in assay [1], in assay [2], in assay [3] and in assay [4] was “inactive” throughout.
Regarding `CCCCCCCC(=O)O`, the Potency entry in assay [1], in assay [2], in assay [3] and in assay [4] was “inactive” in each case.
In the case of `CC(C)CCCCCCCOC(=O)c1ccc(C(=O)OCCCCCCCC(C)C)c(C(=O)OCCCCCCCC(C)C)c1`, the Potency entry in assay [1], in assay [2], in assay [3] and in assay [4] was “inactive” in each case.
For `Cc1ncc([N+](=O)[O-])n1CCO`, the Potency entry in assay [1], in assay [2], in assay [3] and in assay [4] was “inactive” each time.
Turning to `OC1OC[C@@H](O)[C@H](O)[C@H]1O` (stereo not given in full), the Potency result in assay [1], in assay [2], in assay [3] and in assay [4] was “inactive” each time.
Regarding `Cc1ccnc(NS(=O)(=O)c2ccc(N)cc2)n1`, the Potency entry in assay [1], in assay [2], in assay [3] and in assay [4] was “inactive” throughout.
As for `CCC(=O)Nc1ccc(O)cc1`, the Potency entry in assay [1], in assay [2], in assay [3] and in assay [4] was “inactive” in each case.
As to `CCO/C=C1\N=C(c2ccccc2)OC1=O`, the Potency entry in assay [1], in assay [2], in assay [3] and in assay [4] was “inactive” each time.
Take `CCCCC(=O)OCC(=O)[C@H]1[C@H](C)C[C@H]2[C@@H]3C[C@H](F)C4=CC(=O)C=C[C@]4(C)[C@@]3(F)[C@@H](O)C[C@@]21C`: the Potency result in assay [1], in assay [2], in assay [3] and in assay [4] was “inactive” each time.
Consider `COC(=O)CCCCC(CCSS/C(CCO)=C(\C)N(C=O)Cc1cnc(C)nc1N)SC(C)=O` (stereo not given), for which the Potency result in assay [1], in assay [2], in assay [3] and in assay [4] was “inactive” throughout.
As for `CC(O)CC(C)O` (stereo not given), the Potency result in assay [1], in assay [2], in assay [3] and in assay [4] was “inactive” in each case.
On to `Cc1ccc(C)c(C)c1`, for which the Potency entry in assay [1], in assay [2], in assay [3] and in assay [4] was “inactive” each time.
